Results reported in the OligoGym collection.

Target: COL4A3BP
Test: pooled miR-30 sensor sort-seq; sequence = guide strand
Settings: shRNA
Also: reference of the scale not given here.

Row | Sequence | sensor-assay potency score (higher = more potent)
1 | TTCTTCTACAACCAACTGCCAA | -0.938
2 | TTCTCCTTCTTCTACAACCAAC | -1.55
3 | TACTTCTCTTCTGTATACCTTC | -0.012
4 | TTAGCTACATATGTAATCTTGC | 0.206
5 | TCGACATTCATCAAAATCGTGA | -0.678
6 | TTCTCTTCTGTATACCTTCATT | -1.23
7 | TTGTAGGAAAGTCATCTTCATC | -1.71
8 | TTATTTTTCAAAACTACCCAAC | -0.396
9 | TAACTTTTCTTTATTGCCGTTG | -0.347
10 | TTGCATAGAATGTTGTCCCTGC | 0.716

Target: COMMD10
Test: as above
Settings: shRNA

Row | Sequence | sensor-assay potency score (higher = more potent)
11 | TATTGTTTCAAGAACTAGGTGA | 0.412
12 | TTTTTGAAGAATCCGAGTGAGC | -1.13
13 | TTGCATTTATCAGTGACACTGC | 0.191
14 | TGCTTGTATAGTCTCTAGCTTG | -1.08
15 | TTCTACTAAGGTACACATCTTA | 0.49
16 | TTGAGCAGAGTGAGCCATCTGA | -0.146
17 | TTCCACAAGAACTTTCTCCAGG | -0.261
18 | TTGTATAGTCTCTAGCTTGTTA | 0.109
19 | TAAGGTACACATCTTATCTTGT | 0.795
20 | TTGTCTAAGATGAATGTTCTCT | 0.187
21 | TTAACAATGATCTCTATTGGTT | -0.722
22 | TAGAAATCAAACAACTCCTTGT | 0.836
